Pf apPOL inh = Pf-apPOL DNA polymerase inhibition; Recombinant Pf-apPOL, molecular beacon fluorescence, 1.5 h; 210,000 compounds, 0.25% hits; inhibition, % at 10 µM
mHTT CaM bind = inhibitors of human mutant huntingtin-calmodulin interaction. P42858. AlphaScreen His-mHTT/GST-CaM binding, luminescence. 190,000 compounds, 3.6% hits. inhibition, % at 15 µM. AID 1671202;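 also: 0% = both proteins with DMSO and 100% = one protein alone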
Target sequence (P42858 whole entry, looked up, stated change not applied): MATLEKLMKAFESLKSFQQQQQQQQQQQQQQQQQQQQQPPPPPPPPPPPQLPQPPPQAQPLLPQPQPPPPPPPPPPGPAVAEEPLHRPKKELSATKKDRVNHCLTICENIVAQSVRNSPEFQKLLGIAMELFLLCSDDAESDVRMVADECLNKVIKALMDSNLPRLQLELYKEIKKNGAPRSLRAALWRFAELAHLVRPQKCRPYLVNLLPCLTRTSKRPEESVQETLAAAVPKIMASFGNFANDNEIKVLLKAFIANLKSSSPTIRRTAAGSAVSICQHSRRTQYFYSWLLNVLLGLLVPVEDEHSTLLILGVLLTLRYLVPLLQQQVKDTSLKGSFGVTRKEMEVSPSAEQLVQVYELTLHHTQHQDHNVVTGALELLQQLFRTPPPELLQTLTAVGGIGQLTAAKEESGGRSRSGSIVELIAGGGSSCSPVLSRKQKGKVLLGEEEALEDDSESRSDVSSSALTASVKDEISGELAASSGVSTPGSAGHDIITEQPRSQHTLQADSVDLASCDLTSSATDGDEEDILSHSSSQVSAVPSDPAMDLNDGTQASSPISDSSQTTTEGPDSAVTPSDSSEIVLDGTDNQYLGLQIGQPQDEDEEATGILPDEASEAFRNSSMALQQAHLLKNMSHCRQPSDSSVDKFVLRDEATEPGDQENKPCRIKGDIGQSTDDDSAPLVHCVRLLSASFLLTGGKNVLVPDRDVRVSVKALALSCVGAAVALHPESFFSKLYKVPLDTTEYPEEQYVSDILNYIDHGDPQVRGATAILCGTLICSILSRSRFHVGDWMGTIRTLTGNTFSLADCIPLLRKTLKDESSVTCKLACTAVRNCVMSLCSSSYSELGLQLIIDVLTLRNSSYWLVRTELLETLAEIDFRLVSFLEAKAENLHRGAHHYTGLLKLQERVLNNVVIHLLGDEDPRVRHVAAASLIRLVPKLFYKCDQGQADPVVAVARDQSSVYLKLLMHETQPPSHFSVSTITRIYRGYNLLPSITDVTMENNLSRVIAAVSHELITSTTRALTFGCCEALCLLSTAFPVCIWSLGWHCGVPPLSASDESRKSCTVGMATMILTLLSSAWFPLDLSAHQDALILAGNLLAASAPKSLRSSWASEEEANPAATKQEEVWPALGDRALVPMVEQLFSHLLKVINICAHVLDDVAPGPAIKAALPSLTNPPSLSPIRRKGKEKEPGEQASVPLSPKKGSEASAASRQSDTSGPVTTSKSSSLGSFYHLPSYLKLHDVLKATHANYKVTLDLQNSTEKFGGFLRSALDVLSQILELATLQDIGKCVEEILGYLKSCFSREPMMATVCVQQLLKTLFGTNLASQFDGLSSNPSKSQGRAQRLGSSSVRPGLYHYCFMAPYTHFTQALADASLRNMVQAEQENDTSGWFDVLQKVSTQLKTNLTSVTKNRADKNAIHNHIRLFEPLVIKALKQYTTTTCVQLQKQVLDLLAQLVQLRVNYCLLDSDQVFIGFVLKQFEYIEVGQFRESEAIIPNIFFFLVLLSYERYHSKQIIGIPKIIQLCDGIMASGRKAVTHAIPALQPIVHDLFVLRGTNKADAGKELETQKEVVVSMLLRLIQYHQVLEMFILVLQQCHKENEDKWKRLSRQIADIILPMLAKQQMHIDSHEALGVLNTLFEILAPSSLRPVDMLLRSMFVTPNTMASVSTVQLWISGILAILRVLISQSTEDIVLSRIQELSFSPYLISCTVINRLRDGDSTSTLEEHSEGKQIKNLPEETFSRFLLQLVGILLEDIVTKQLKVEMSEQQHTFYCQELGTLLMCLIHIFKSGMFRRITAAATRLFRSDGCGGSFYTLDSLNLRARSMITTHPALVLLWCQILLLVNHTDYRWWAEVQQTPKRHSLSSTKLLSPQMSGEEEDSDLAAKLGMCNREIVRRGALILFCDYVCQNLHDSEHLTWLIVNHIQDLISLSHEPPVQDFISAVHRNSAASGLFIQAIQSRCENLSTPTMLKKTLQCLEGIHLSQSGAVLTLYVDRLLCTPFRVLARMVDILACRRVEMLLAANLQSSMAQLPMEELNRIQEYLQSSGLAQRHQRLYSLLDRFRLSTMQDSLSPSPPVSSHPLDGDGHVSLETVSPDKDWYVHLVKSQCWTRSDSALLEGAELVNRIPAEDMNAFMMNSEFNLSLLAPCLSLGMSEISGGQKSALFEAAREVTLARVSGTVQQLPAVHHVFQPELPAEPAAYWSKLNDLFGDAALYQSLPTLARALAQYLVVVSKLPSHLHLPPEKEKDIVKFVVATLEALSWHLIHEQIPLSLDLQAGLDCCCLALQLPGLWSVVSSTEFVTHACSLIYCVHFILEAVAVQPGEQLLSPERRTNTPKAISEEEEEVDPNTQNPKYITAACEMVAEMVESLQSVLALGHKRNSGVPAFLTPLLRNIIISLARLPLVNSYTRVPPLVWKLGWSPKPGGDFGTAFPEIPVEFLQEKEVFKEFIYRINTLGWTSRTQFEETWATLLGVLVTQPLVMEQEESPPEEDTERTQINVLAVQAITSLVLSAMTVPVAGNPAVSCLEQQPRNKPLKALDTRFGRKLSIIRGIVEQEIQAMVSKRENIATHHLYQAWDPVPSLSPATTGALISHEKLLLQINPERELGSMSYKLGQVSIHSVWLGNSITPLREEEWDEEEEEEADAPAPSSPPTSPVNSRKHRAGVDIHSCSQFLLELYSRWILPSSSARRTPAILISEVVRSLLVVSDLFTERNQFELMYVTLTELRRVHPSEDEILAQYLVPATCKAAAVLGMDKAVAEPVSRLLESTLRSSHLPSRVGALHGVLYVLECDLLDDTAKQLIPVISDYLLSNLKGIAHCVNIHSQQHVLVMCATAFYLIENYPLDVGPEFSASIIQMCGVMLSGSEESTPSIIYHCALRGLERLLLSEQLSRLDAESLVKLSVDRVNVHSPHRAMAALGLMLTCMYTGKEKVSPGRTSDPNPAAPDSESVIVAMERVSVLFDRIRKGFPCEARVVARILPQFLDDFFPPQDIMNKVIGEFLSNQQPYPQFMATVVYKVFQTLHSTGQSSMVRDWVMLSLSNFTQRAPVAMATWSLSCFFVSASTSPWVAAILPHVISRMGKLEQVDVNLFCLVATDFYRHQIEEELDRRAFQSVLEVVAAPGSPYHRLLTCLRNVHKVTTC
* = called active by the depositor; · = not tested or not shown; ! = a repeat was not active. This is a sample that favours compounds with a hit; in the whole collection about 3.6% have one here. Rule as the data show it: active = inhibition above about 50%; inactive = the rest.

SMILES	Pf apPOL inh	mHTT CaM bind
COc1ccc(S(=O)(=O)NCc2ccc(S(N)(=O)=O)cc2)cc1	-5	-2
Cc1ccnc2c1ccc1cccnc12	·	100*
Cc1cccc(C(=O)N2CCc3c(c(-c4nc(C5CC5)no4)nn3C)C2)c1	1	16
CC(C)(C)C1CC=C2C(C#N)=C(N)C(C#N)(C#N)C(c3ccc(Cl)cc3)C2C1 (stereo unspecified)	-3	62*
O=C(Nc1nnc(C2CC2)o1)c1ccc(S(=O)(=O)N2CCCc3ccccc32)cc1	-116	67*!
CC(C)(C)c1ccc(N2C(=O)CC(c3ccccc3)C2=O)cc1 (stereo unspecified)	2	·
N#CC1=C(N)Oc2cc(N)ccc2C1c1ccc(Cl)cc1 (stereo unspecified)	-3	16
COc1cccc(C(=O)N2CCc3c(c(C(=O)NCc4ccc(Cl)cc4)nn3C)C2)c1	-2	90*
O=C(Nc1nnc(-c2ccccn2)o1)c1cc(Cl)ccc1Cl	3	7
Cc1ccc(-c2nc(C=Nc3ccc(Cl)c([N+](=O)[O-])c3)c(O)o2)cc1	0	2
N#CC1=C(N)OC2=C(CCCC2)C1c1ccc(F)cc1 (stereo unspecified)	-7	9
Cc1ccc(C2=NNC(C)(CC(=O)Nc3ccccc3)S2)cc1 (stereo unspecified)	1	72*
COc1cc2c(cc1OC)C(COc1ccccc1OC)N(C(=O)c1ccco1)CC2 (stereo unspecified)	-4	30
CC(C)(C)c1ccc(S(=O)(=O)N=C2C=CC(=O)c3ccccc32)cc1	8	94*
Cc1cccnc1Nc1nc(-c2ccc(O)c(O)c2)cs1	-3	62*
COc1ccc2nc(SCc3cccc([N+](=O)[O-])c3)nc(C)c2c1	11	-3
CNc1cc(-n2nc(C)cc2-c2ccccc2)ncn1	7	3
CCN(CC)c1ccc(C=Nc2ccc(S(=O)(=O)Nc3ccc(F)cc3)cc2)c(O)c1	-2	-8
OC(CN1CCN(c2ccc(Cl)cc2)CC1)c1ccc2c(c1)CCN2 (stereo unspecified)	-6	0
CS(=O)(=O)Nc1cccc2cccnc12	-4	47
COc1cc(/C=C2\C(=O)ON=C2C)ccc1OCc1ccccc1Cl	0	-8
COc1cccc(C(=O)Nc2cccc(-c3nc4ccccc4s3)c2)c1	0	-6
O=C1C(=O)N(CCN2CCCCC2)c2ccccc21	8	3
O=C(NCCC(O)c1ccoc1)C(=O)NCC1CCCO1 (stereo unspecified)	5	2
COc1cccc(C2=NN3C(C2)c2cccc(OC)c2OC32CCCCC2)c1 (stereo unspecified)	-14	52*
SMILES	Pf apPOL inh	mHTT CaM bind
CCCN1C(=O)/C(=C\c2nc3ccccc3c(=O)[nH]2)c2ccccc21	2	37
O=C1NC(=Nc2cccc(Cl)c2Cl)S/C1=C\c1ccco1	-15	100*
Cc1cc(C)cc(NC(=O)Cc2ccccc2)c1	-2	-14
C=CCNC(=O)c1csc(-c2ccc(OC)cc2)n1	-3	4
COc1ccc(C=Nc2ccc(C)cc2C)cc1O	8	7
CCCCNC(=O)c1cnn2c(C)c(Cc3cc(C)ccc3C)c(C)nc12	0	11
O=C(Oc1ccc2c(c1)OC(=Cc1cccnc1)C2=O)c1ccc(Br)cc1	2	76*
CNC(=O)c1cc(=O)[nH]c2ccccc12	-4	3
Cc1ccc(Nc2c(C(=O)NC3CCCCC3)cnc3c2c(C)nn3C)cc1	-1	-5
O=C(NCc1cc(-c2ccco2)on1)c1ccc(F)c(F)c1	1	-4
O=[N+]([O-])c1ccc(-c2nnn(CNc3ccccc3)n2)cc1	-2	53*
O=C1OC2(CCCCC2)OC(=O)C1=Cc1ccc2c(c1)OCO2	1	4
CCc1cc(-c2onc(C)c2-c2ccc(OC)cc2)c(O)cc1OC	-3	20
Oc1c(Cl)cc(Cl)cc1C=NNC(=S)NCC1CCCO1 (stereo unspecified)	70*	·
COc1ccccc1-c1cnn2c(Nc3ccc(NC(C)=O)cc3)cc(C)nc12	-4	54*
O=S(=O)(Nc1ccccn1)c1ccc2[nH]c3c(c2c1)CCCCC3	-2	2
COc1cccc2c1OC1(CCCCC1)N1N=C(c3ccco3)CC21 (stereo unspecified)	-18	32
COc1ccc2nc(N3CCC(C(=O)NCCN4CCCCCC4)CC3)sc2c1	-9	10
O=C(c1cccc(Cl)c1)N1CCC(C(=O)N2CCN(Cc3ccccc3)CC2)CC1	0	10
